# Only some compounds are listed: those with a hit (about 32% of all), similar ones and a draw of the others.
# CYP2C9 act: increases human cytochrome P450 2C9 activity; recombinant CYP2C9, luciferin-H conversion, luminescence; stronger effect = higher value; factor 1 = untreated enzyme, 0 = blocked; P11712; 96,000 compounds, 1.4% hits; AID 1024; activation factor at 5 µM;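 active = activation factor of 2 or more for CYP2C9 at a 5 µM dose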;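 note: 0 = sulfaphenazole-blocked wells and 1 = vehicle-only wells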
# CYP2C9 inh: inhibitors of human CYP2C9; P11712; CYP2C9 Supersomes, luciferin-H conversion, luminescence; inhibition, % at 5 µM; 96,000 compounds, 20% hits; AID 777;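 active = blocking of liver enzyme CYP2C9 beyond about 50% at 5 µM, limit read from the data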
# PostGolgi ctrl: growth of the yeast control strain, post-Golgi counter-screen. efflux-deficient yeast background strain, growth absorbance A615, 16 h. inhibition, % at 10 µM. 98,000 compounds, 5% hits
# CYP2C19 act: activators of human cytochrome P450 2C19; P33261; AID 1025; recombinant CYP2C19, luciferin-H EGE luminescence; stronger effect = higher value; 0 = fully inhibited enzyme, 1 = untreated enzyme; 96,000 tested, under 10 active; activation factor at 5 µM;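 active = activation factor of at least 2 at 5 µM in the primary screen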;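 note: 0 = wells with 2.5 mM tranylcypromine and 1 = vehicle-only wells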
# Target sequence (P33261 whole entry, looked up): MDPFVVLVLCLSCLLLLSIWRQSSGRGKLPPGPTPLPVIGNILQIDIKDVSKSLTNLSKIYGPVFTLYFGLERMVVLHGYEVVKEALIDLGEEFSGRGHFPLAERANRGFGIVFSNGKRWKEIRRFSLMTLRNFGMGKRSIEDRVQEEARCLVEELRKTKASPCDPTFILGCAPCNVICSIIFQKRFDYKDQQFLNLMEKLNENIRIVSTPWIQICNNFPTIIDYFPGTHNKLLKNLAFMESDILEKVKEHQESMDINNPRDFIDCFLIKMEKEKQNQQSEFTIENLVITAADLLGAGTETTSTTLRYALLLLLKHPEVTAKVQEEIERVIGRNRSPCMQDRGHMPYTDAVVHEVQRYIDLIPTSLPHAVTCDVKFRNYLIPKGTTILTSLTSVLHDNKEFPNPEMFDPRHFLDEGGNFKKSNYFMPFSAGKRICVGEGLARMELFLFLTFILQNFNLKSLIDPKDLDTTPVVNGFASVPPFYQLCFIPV
# CYP2C19 inh: human CYP2C19 inhibition; P33261; CYP2C19 Supersomes, luciferin-H EGE luminescence, 30 min; inhibition, % at 5 µM; 96,000 compounds, 21% hits;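 active = CYP2C19 inhibition above a set limit at 5 µM in the primary screen, cut at about 50% in these data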;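 note: plate controls were negative control wells for no effect and 2.5 mM tranylcypromine positive control for full effect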
# PostGolgi yeast: growth inhibition of a yeast mutant, post-Golgi transport screen | post-Golgi transport phenotypic cell assay | inhibition, % at 10 µM | 98,000 compounds, 0.9% hits;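 note: yeast cells grown in 1536-well plates; yeast grown about 18 h at 30C before absorbance read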
# * marks the source's active call; other numbers are inactive results; . = no result given. Cut-off read from the data, not from the text of the source, unless noted: active = inhibition above about 30%; inactive = the rest.
SMILES,CYP2C9 act,CYP2C9 inh,PostGolgi ctrl,CYP2C19 act,CYP2C19 inh,PostGolgi yeast
Cc1oc2cc(O)ccc2c(=O)c1Oc1ccc2ccccc2c1,2*,-98,19,0.8,18,0
COc1ccc(C2NC(=O)c3ccccc3O2)c(OC)c1OC (configuration not stated),0.3,70*,11,0.2,85*,-3
O=C(N1CCC(O)(c2cccnc2)CC1)C12CC3CC(CC(C3)C1)C2,1.1,-10,8,0.8,15,-3
O=C(NCc1ccccc1)c1ccc(C(=O)N(C2CCCCC2)C2CCCCC2)cc1,0.8,17,52*,0.9,9,8
CCOC(=O)N1CCN(C2=NC3(CCCCC3)C(C#N)C(=O)N2)CC1 (configuration not stated),1,0,13,1,-1,24
Cc1ccc(-c2nc(NC(=O)c3nn(C)cc3[N+](=O)[O-])sc2C)cc1C,0.5,54*,-2,1,-4,-2
O=c1c(-c2ccc(F)cc2)coc2c3c(ccc12)OCCO3,1,4,-1,0.9,12,-3
Cc1ccc(S(=O)(=O)Nc2nc3ccccc3nc2NCc2ccco2)cc1C,0,100*,16,0.7,27,-3
Cc1cccc(-c2nc(NCCCN3CCOCC3)c3ccccc3n2)c1,0.2,84*,7,0.4,60*,1
COC(=O)c1c(N)c(C#N)c2n1CCCCC2,0.9,6,14,0.2,76*,18
CC(C)CC(c1nnnn1CC1CCCO1)N1CCN(Cc2ccc3c(c2)OCO3)CC1 (configuration not stated),1.1,-9,-3,0.9,12,0
COc1ccc(NC(=O)CNS(=O)(=O)c2ccccc2)cc1Cl,1.6,-60,1,0.4,63*,18
Cc1ccc(-c2noc(CCCc3ccccc3)n2)cc1,1.1,-8,-7,1,-5,-11
Cc1cc(Oc2ccccc2)nc2ccc(O)cc12,1.9,-85,24,0.2,80*,0
O=S(=O)(NCc1cn2ccsc2n1)c1ccc2c(c1)OCCO2,1.6,-64,4,0.1,87*,1
Cn1c(=O)c2c(nc(-n3ccnc3)n2Cc2ccc([N+](=O)[O-])cc2)n(C)c1=O,1.1,-8,2,1,4,3
CCOC(=O)C1CCCN(C(=O)Cn2nc(CC)n3c(cc4sccc43)c2=O)C1 (configuration not stated),0.6,45,53*,0.2,84*,-4
O=C(COc1ccccc1)NC(Cc1c[nH]c2ccccc12)C(=O)O (configuration not stated),0.7,31,26,0.7,26,10
COc1ccc(Cl)cc1NC(=O)c1nc2nc(C)cc(C(F)F)n2n1,3.6*,-263,14,1.2,-18,-3
O=C(O)/C=C\C(=O)Nc1ccccc1C(=O)N1CCN(c2ccc(Cl)cc2)CC1,0.4,58*,16,0.7,34,0
CCC(=O)Nc1ccc2c(c1)OCCO2,0.8,16,6,1,1,1
O=C(CSc1nc(-c2ccccc2)c(-c2ccccc2)[nH]1)N1CCN(S(=O)(=O)c2ccccc2)CC1,0.2,80*,4,0.1,86*,0
O=C1C2C3C=CC(C3)C2C(=O)N1c1ncn[nH]1 (configuration not stated),1,-3,35*,1.1,-7,9
COC(=O)[C@H](CCSC)NC(=O)N1CCC(C)CC1,0,96*,2,0,97*,6
Cc1ccccc1CSCC(Nc1ccc(C(=O)O)cc1[N+](=O)[O-])C(=O)O (configuration not stated),0.3,69*,3,1,-2,-2
SMILES,CYP2C9 act,CYP2C9 inh,PostGolgi ctrl,CYP2C19 act,CYP2C19 inh,PostGolgi yeast
COC(=O)c1cc(Cl)c(NC(=O)c2ccc(C(C)(C)C)cc2)cc1OC,1.6,-58,8,0.8,20,-1
CC(C)(C)n1nnnc1C(c1ccncc1)N1CCN(c2ccc(O)cc2)CC1 (configuration not stated),0.2,76*,11,0.5,49,0
Cc1noc(C)c1CSc1ncnc2sc3c(c12)CCC3,0.9,11,.,0.8,24,.
Cc1ccc(C)c(Cn2c(=O)n(CCC(=O)NCc3ccco3)c(=O)c3sccc32)c1,0.9,9,8,1.1,-5,6
COc1ccc(C2=NOC(C(=O)Nc3cccnc3)C2)cc1 (configuration not stated),0.8,16,4,0.8,18,5
Cc1ccccc1Nc1nnc(SCC(=O)NC(=O)NCc2ccco2)s1,0.5,45,3,0.6,40,-2
Cc1ccccc1C1NC(=O)Cc2ccccc21 (configuration not stated),1.1,-9,2,0.7,33,0
Cc1cccc2cc(CN(CC3CCCO3)C(=O)c3ccco3)c(=O)[nH]c12 (configuration not stated),0.9,12,0,0.7,34,5
COC(=O)Nc1sc2c(c1C(=O)NCc1ccco1)CCCC2,1,4,2,1.1,-5,-4
N#CCCN(Cc1cccnc1)C(=O)Nc1cccc(Cl)c1,0.6,42,24,0.1,94*,0
Cc1ccc(NC(=O)CSc2nnc(-c3cccs3)n2Cc2ccco2)cc1,0.6,45,8,0.8,16,13
CCOC(=O)c1sc(=S)n(-c2ccc(Cl)cc2)c1SC,0.7,27,4,1,-1,12
COc1ccc(Cl)cc1NC(=O)CCN1CCN(c2ccccc2C)CC1,1,0,16,1,0,2
COc1ccc(S(=O)(=O)n2nc(OC(=O)c3ccccc3Br)cc2N)cc1,0.1,93*,7,0.6,45,-2
CCOC(=O)c1ccc(CNC(=O)c2cc(C(C)(C)C)oc2C)o1,0.2,76*,13,0.1,90*,5
O=C(CNC(=O)c1cccs1)NCC(=O)OCc1ccc(Cl)cc1,0.9,6,32*,0.9,12,-1
O=c1cccccc1NCc1ccccc1,0.8,16,3,0.9,11,20
CC1CC(C)CN(c2ncc3c(n2)CC(c2ccc(Cl)cc2)CC3=O)C1 (configuration not stated),0.2,78*,28,0.6,43,12
Cc1ccc(-c2ccc(/C=N/c3ncn[nH]3)o2)cc1Cl,1.1,-13,34*,1,-4,-5
COc1ccc(CCNC(=O)c2nn(C)cc2Cl)cc1,1,3,6,0.3,70*,2
O=S1(=O)CCN2C=C(Br)C=C(Br)C2=N1,1,-2,1,1,3,-8
CC12CC(NC(=O)N1CCc1ccccc1)c1cc(Cl)ccc1O2 (configuration not stated),.,.,7,.,.,0
O=C(CSc1nnc(-c2cccs2)n1Cc1ccccc1)NCc1ccc2c(c1)OCO2,0.2,79*,6,0.5,53*,-1
CCOC(=O)c1nnn(-c2nonc2N)c1CN1CCc2ccccc2C1,0.4,58*,22,0.9,8,1

# Source: PubChem (several laboratories)
